Only some compounds are listed: those with a hit (about 19% of all), similar ones and a draw of the others.
HepG2 tox – HepG2 cytotoxicity, counter-screen for TGF-b inhibitors. Potency, µM (top dose mostly 46.1 µM), hits mostly cytotoxic. 0.76% of 410,000 active. HepG2 CAGA-GFP viability, ATP luminescence, 18 h
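HepG2 CAGA-GFP cells (1000/well, DMEM with 1% FBS) received compound, then TGF-beta at 500 pg/mL final, and were incubated 18 hours at 37 degrees C. Viability was read by CellTiter-Glo luminescence. Media-only wells were set as complete cell-killing and DMSO as no toxicity.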
TGFb SMAD3 inh – inhibitors of TGF-b signaling; 1.2% of 410,000 active; HepG2 CAGA-GFP TGF-b/SMAD3 reporter, GFP fluorescence, 18 h; TGF-beta stimulated, 500 pg/mL final; Potency, µM (series often up to 46.1 µM), most hits filed as inhibitors; also: nearly all actives have a fitted effect of over 65% in size
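First, reporter cells (HEPG2 CAGA-GFP) rested 2 h at 37 degrees C. Next, compounds were pinned in and TGF-beta added to 500 pg/mL final. After 18 h, GFP was imaged per cell and summed per well.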
TDP1 cell CPT – DT40-hTDP1 cell growth loss with CPT; Potency, µM (titrated, usually from 46.2 µM), usual class: inhibitors; 12% of 420,000 active; chicken DT40 Tdp1-/-;hTDP1 cells + 20 nM CPT, ATP luminescence, 48 h; also: nearly all actives have a fitted effect of over 55% in size
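Cell growth measured by CellTiter-Glo luminescence after a minimum 48 h, 37 C compound exposure with 20 nM CPT in Tdp1-knockout DT40 cells stably expressing hTDP1, seeded 400/well; qHTS titration format.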
IL-1B inflam inh – inflammasome signaling inhibition, IL-1 beta readout; THP-1 LPS/ATP IL-1B secretion, AlphaLISA, 16 h; hits give low values; 4.7% of 360,000 active; AID 743279; activity change, % at 57.5 µM; in the data active = activity change below about -50%; inconclusive = mostly about -30% to -49%
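Secreted IL-1B measured by AlphaLISA bead assay after 16 h compound exposure of THP-1 cells; compounds (final up to 57.5 uM) added 1 h before LPS (250 ng/mL) and ATP (1.25 mM) stimulation; lower signal means less secretion.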
TDP1 inh – TDP1 (human) enzyme inhibition. Q9NUW8. 0.28% of 350,000 active. Potency, µM (doses to about 130 µM), usual class: inhibitors. recombinant TDP1, AlphaScreen DNA substrate cleavage; also: nearly all actives have a fitted effect of over 40% in size
Target sequence (Q9NUW8 whole entry, looked up): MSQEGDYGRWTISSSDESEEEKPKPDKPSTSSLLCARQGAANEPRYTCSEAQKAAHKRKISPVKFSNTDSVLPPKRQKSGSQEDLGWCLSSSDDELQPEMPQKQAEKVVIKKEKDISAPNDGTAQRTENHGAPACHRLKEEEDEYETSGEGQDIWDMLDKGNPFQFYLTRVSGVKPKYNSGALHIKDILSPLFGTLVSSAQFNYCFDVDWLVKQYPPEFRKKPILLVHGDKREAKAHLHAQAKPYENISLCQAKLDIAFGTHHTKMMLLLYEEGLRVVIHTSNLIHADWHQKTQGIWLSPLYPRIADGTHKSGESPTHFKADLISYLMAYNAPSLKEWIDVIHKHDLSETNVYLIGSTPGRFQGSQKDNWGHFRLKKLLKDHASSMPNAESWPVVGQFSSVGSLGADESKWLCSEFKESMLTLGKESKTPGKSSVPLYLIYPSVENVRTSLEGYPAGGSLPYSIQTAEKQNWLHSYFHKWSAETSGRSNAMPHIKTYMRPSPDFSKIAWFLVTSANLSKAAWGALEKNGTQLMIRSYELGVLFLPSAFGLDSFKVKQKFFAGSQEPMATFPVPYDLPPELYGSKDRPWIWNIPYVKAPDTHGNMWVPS
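Recombinant E. coli-expressed Tdp1 (1 nM) preincubated with compound 15 min at RT, then 5'-biotin/3'-phosphotyrosine-FITC DNA substrate (15 nM) added for 5 min. AlphaScreen beads (10 ug/ml) added, 10 min RT; tyrosine-FITC cleavage read as signal loss.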
TDP1 cell noCPT – qHTS for Inhibitors of human tyrosyl-DNA phosphodiesterase 1 (TDP1): qHTS in cells in absence of CPT | Potency, µM (series often up to 46.2 µM), hits mostly inhibitors | DT40 Tdp1-/- hTDP1 cells, no CPT, ATP luminescence, 48 h | AID 686978, 2013 | 15% of 420,000 active; also: nearly all actives have a fitted effect of over 55% in size
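Compound effects on proliferation are scored in DT40 Tdp1-/-;hTDP1 cells in the absence of CPT. ATP levels (CellTiter-Glo luminescence) are recorded after a ≥48 hr, 37 °C incubation.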
Of the large screens only hits and unclear results are named; the others gave an inactive call. Unless noted, calls follow the shape of the dose curve; as a rule, active = well fitted curve in the direction sought with a large enough effect; inconclusive = small, poorly fitted or top-dose-only effect, or another doubt; inactive = no such curve, though single readings can be large; an effect the other way counts as inactive or inconclusive.

Cc1ccc(CNC(=O)CC2Oc3ccccc3NC2=O)cc1 (centres undefined)	none (no result: IL-1B inflam inh)
C(=C\c1cccs1)/c1ccccn1	none (no result: IL-1B inflam inh, TDP1 inh)
COc1ccc(CNc2ccncc2)c(OC)c1OC	TDP1 cell CPT inconclusive (no result: TDP1 inh)
O=C(c1ccc(F)cc1F)N1CCCC(c2nc(-c3ccc(F)cc3)no2)C1 (centres undefined)	TGFb SMAD3 inh inconclusive, TDP1 cell CPT inconclusive, TDP1 cell noCPT 18µM
Cc1c(Cl)cccc1Nc1nc2ccc(C(=O)c3ccccc3)cc2n2cnnc12	TGFb SMAD3 inh inconclusive, TDP1 cell CPT inconclusive, TDP1 cell noCPT 23.1µM (no result: IL-1B inflam inh)
CC(=O)NCCc1nc2cc(NC(=O)c3cccc([N+](=O)[O-])c3)ccc2n1C	none (no result: TDP1 inh)
CN(C)c1nc(NCc2ccccc2)nc(N/N=C/c2cccc(Br)c2)n1	TDP1 cell CPT 5.8µM, TDP1 cell noCPT 7.3µM
Cc1cc(C)c2c(CC(=O)NCc3ccco3)coc2c1	TDP1 cell CPT inconclusive, TDP1 cell noCPT inconclusive
CC(=O)c1ccc(OCc2cc(C(=O)N3CCN(c4ccccc4)CC3C)no2)cc1 (centres undefined)	TDP1 cell CPT inconclusive, IL-1B inflam inh inconclusive, TDP1 cell noCPT 18µM
Cc1ccc(S(=O)(=O)n2ccc3cccnc32)cc1	IL-1B inflam inh inconclusive
CCOc1ccccc1NC(=O)C(=O)c1cc(C)n(-c2ccc(F)cc2)c1C	TDP1 cell CPT inconclusive (no result: IL-1B inflam inh)
NC(=O)CC(NC(=O)c1ccc(Br)cc1)c1ccc(NC2CCCCC2)c([N+](=O)[O-])c1 (centres undefined)	TDP1 cell CPT 15µM, TDP1 cell noCPT 16µM (no result: TDP1 inh)
COc1ccc(CCNC(=O)c2cc(-c3ccccn3)nc3c(Cl)cccc23)cc1OC	TGFb SMAD3 inh inconclusive, TDP1 cell noCPT inconclusive
CN1CCc2c(sc3nc(SCC(=O)N4CCOCC4)nc(N)c23)C1	TDP1 cell CPT 23.1µM, TDP1 cell noCPT 18.4µM
Cc1ccccc1OCCCCCCN1CCNCC1	TDP1 cell CPT 23.1µM, IL-1B inflam inh -73.5, TDP1 cell noCPT 16.4µM (no result: TDP1 inh)
CCOc1ccccc1NC(=O)C(NCCc1ccc(OC)cc1)c1ccccc1 (centres undefined)	TDP1 cell CPT 23µM, TDP1 cell noCPT inconclusive
CCOc1ccc(-c2nc3c(c(CC)nn3-c3ccccc3)c3cc(OC)c(OC)cc23)cc1	none (no result: IL-1B inflam inh)
O=C1C(Cl)=C(N2CCCCCC2)C(=O)N1c1ccc(Cl)cc1	TGFb SMAD3 inh inconclusive, TDP1 cell noCPT inconclusive
COc1ccccc1NS(=O)(=O)c1cc(C(=O)N2CCCC2)ccc1F	none
COc1cccc(CNc2ncnc3c2nnn3C)c1	TDP1 cell CPT inconclusive, TDP1 cell noCPT inconclusive (no result: IL-1B inflam inh)
CCOc1ccc(N(CC(=O)NC(C(C)C)C(C)C)S(=O)(=O)c2ccc(OC)c(OC)c2)cc1	TGFb SMAD3 inh inconclusive, TDP1 cell CPT inconclusive, TDP1 cell noCPT 23µM
COc1ccc(-n2c(Cc3cccn3C)nnc2SCC(=O)Nc2ccccc2)cc1	none

Screening results as filed in PubChem BioAssay.
